An excerpt weighted towards active compounds, which were near 10% of everything screened.
CtBP-E1A blk – CtBP/E1A binding inhibition. AlphaScreen GST-E1A/His-CtBP binding, 1536-well; active compounds read low. activity change, % (test concentration not listed). 0.49% of 340,000 active; in the data active = activity change below about -65%; inconclusive = mostly about -30% to -63%
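Homogeneous bead-based format: GST-tagged E1A captured on glutathione donor beads, His-tagged CtBP on nickel acceptor beads; compounds precede bead addition by 2 h at 37 °C.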
JMJD2A Tudor inh – blocks the human JMJD2A Tudor domain. O75164. AlphaScreen JMJD2A-Tudor / H3K4me3 peptide binding. Potency, µM (titrated, usually from 114 µM), most hits filed as inhibitors. 4.4% of 390,000 active. AID 504339; note: nearly all actives have a fitted effect of over 50% in size
BAZ2B inh – inhibitors of human BAZ2B bromodomain; Q9UIF8; AlphaScreen BAZ2B-H3K14Ac peptide displacement; Potency, µM (series often up to 114 µM), usual class: inhibitors; 4.4% of 360,000 active; AID 504333; note: nearly all actives have a fitted effect of over 60% in size
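AlphaScreen luminescence quantifies BAZ2B engagement of H3K14Ac peptide; the protein and biotinylated peptide are both at 50 nM final, buffer PBS pH 7.4 with 0.01% Tween-20, all steps at room temperature.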
Six1-Eya2 blk – Six1/Eya2 interaction inhibition. Q15475+O00167. AlphaScreen GST-Six1/His-Eya2 binding, biochemical; active compounds read low. activity change, % (no concentration beside the values). 0.56% of 360,000 active. AID 651725; in the data active = activity change below about -65%; inconclusive = mostly about -30% to -63%
Target sequence (O00167 whole entry, looked up): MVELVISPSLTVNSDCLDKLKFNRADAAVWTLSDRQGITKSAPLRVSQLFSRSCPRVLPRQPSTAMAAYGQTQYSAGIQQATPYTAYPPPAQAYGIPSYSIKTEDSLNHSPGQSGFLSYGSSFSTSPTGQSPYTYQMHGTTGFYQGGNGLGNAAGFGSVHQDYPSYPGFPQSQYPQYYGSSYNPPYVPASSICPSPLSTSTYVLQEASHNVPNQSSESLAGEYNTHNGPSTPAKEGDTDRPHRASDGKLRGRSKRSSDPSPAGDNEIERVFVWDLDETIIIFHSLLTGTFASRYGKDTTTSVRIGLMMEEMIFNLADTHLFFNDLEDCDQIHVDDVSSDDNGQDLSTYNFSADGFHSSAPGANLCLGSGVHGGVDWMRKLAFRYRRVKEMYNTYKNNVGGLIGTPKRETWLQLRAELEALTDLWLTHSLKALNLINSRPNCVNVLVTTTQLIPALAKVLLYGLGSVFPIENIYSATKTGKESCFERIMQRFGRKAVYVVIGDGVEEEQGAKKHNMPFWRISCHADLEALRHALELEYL
Target sequence (Q15475 whole entry, looked up): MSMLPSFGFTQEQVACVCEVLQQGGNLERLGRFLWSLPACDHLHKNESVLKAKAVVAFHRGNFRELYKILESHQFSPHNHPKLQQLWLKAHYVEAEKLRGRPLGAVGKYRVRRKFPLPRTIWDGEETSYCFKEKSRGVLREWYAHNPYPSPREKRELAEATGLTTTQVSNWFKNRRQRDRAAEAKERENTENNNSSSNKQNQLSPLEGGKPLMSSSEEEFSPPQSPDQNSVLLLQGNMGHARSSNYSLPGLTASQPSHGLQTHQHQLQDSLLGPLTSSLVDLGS
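Compounds are tested against tagged Six1 and Eya2 proteins bridged by glutathione donor and nickel acceptor beads; after a one-hour incubation at 37 °C without light, AlphaScreen emission is recorded.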
HP1b chromo inh – HP1-beta chromodomain-methylated histone interaction inhibition; Potency, µM (series often up to 114 µM), actives largely listed as inhibitors; P83916; AlphaScreen HP1-beta / biotin-H3K9me3 peptide binding; AID 540317; 0.56% of 390,000 active; note: nearly all actives have a fitted effect of over 70% in size
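AlphaScreen: HP1-beta (50 nM) preformed 30 min with biotin-H3(1-18)K9me3 peptide (50 nM) in PBS pH 7.4, 0.01% Tween-20. Compound added for 30 min at RT, then streptavidin donor/nickel chelate acceptor beads (10 ug/mL) for 30 min.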
G9a inh – inhibitors of human histone lysine methyltransferase G9a. 8.8% of 350,000 active. Q96KQ7. Potency, µM (highest dose often 102 µM), usual class: inhibitors. G9a H3K9 monomethylation, AlphaScreen, 2 h; note: nearly all actives have a fitted effect of over 75% in size
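AlphaScreen read-out: biotin-H3K9 peptide (500 nM) methylation by 20 nM enzyme with 20 uM SAM, 2 h at room temperature after 15 min compound preincubation; anti-monomethyl H3K9 antibody plus donor/acceptor beads, 10 min dark.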
A number is an active result; – = inactive; ? = inconclusive; · = not tested or not shown; [ ] = remark or other dose. Unless noted, calls come from the whole dose curve; as a rule, active = well fitted inhibition curve with a large enough effect; inconclusive = small, poorly fitted or top-dose-only effect; inactive = no such curve, though single readings can be large or run the other way.

SMILES	CtBP-E1A blk	JMJD2A Tudor inh	BAZ2B inh	Six1-Eya2 blk	HP1b chromo inh	G9a inh
Nc1cccc2c(O)cc(S(=O)(=O)O)cc12	?	10µM	·	?	10µM	·
O=C(Cc1nn[nH]n1)c1ccccc1O	–	44.7µM	–	–	–	–
CCCc1cc(CN(C)C(=O)c2ccc(OC3CCN(C(C)=O)CC3)c(OC)c2)[nH]n1	–	·	·	–	·	·
Brc1ccccc1OCCCCCN1CCCC1	·	·	–	·	·	–[0.0925 µM]
C=CCN1C(c2ccccc2)=CS/C1=C(/C#N)c1nnc(N2CCOCC2)n1-c1ccccc1	·	?	–	–	–	?
COc1ccccc1-c1nnc2n1N=C(c1ccc(O)c(O)c1)CS2	–	?	50µM	–	–	?
CC1(C)C(=O)N(CC(=O)Nc2ccc(OC(F)(F)F)cc2)c2ccccc21	·	–	–	·	–	–
Cc1cc(C)n(CCC(=O)N2CCCC(Nc3ccc(F)cc3)C2)n1 (centres undefined)	–	–	·	–	–	·
NC(=S)N/N=C/c1ccccc1[N+](=O)[O-]	–	–	–	–	?	·
CCN(CC)S(=O)(=O)c1ccc(N=Nc2c(C)[nH]n(C(N)=S)c2=O)cc1	–	?	–	–	–	?
O=C(Nc1ccc(Cl)cc1)C1Cc2c(-c3cccc(F)c3)ccnc2O1 (centres undefined)	–	·	·	–	·	·
O=C1CSC(c2ccc(F)cc2)N1c1nc2ccccc2s1 (centres undefined)	–	–	–	–	–	–
O=S(=O)(CCSc1nc2ccccc2s1)c1nc2ccccc2s1	–	?	–	–	–	7.08µM
C/[N+]([O-])=C\CC(=O)c1ccc(-c2ccccc2)cc1	–	32µM	–	–	–	14µM
O=C(Nc1ccccn1)C(=O)Nc1ccccn1	–	–	–	–	–	–
COc1cc(CN2C[C@@H](CO)O[C@@H](n3cnc4c(NC(C)C)ncnc43)C2)cc(OC)c1OC	–	·	·	–	·	·
FC(F)Oc1ccc(/C=N/N2CCCCC2)c(OC(F)F)c1	·	·	?	·	·	56µM
COc1ccc(N/N=C(\C#N)C(=N)N2CCCCC2)cc1	·	–	–	–	–	·
O=C(CNC(=O)c1ccccc1)OC(CCc1ccccc1)C(=O)Nc1cc(C(F)(F)F)ccc1Cl (centres undefined)	·	–	·	·	·	·
CC1(C)CCC(=O)c2ccccc21	–	–	·	–	–	·
COc1cccc(N2CCN(C3C4CC5CC(C4)CC3C5)CC2)c1 (centres undefined)	–	–	?	–	–	50µM
COCCOCC(O)CN1CCN(c2ccc(C)cc2)CC1 (centres undefined)	–	?	·	–	–	4.5µM
COc1ccc(NC(=O)c2c(NCc3ccc(C)o3)sc3c2CCC(C)C3)c(OC)c1 (centres undefined)	·	28.2µM	–	·	–	15.8µM
O=C1C(Nc2cccc(O)c2)=C(N2CCCCC2)C(=O)c2ccccc21	–	14µM	22µM	-71	22µM	·
Cc1ccc(-c2ccc(/C=N\NC(=O)C3C(=O)NCC3c3ccccc3)o2)cc1Cl (centres undefined)	–	?	–	–	–	?
SMILES	CtBP-E1A blk	JMJD2A Tudor inh	BAZ2B inh	Six1-Eya2 blk	HP1b chromo inh	G9a inh
c1ccc(CCNCCOc2ccccc2)cc1	–	2.8µM	?	–	–	10µM
N#Cc1ccccc1NC(=O)C(=O)NCC(c1cccnc1)N1CCN(c2ccccc2)CC1 (centres undefined)	·	–	–	·	–	–
CN(C)c1ccc(NC(=S)NC(=O)/C=C/c2ccc(Cl)cc2)cc1	–	–[11.4 µM]	–	?	?	–[12.7 µM]
CC(=O)c1sc(NC(=O)C2CCN(C(=O)c3ccc(F)cc3)CC2)nc1-c1ccccc1	–	–	–	–	–	45µM
O=[N+]([O-])c1ccc(N2N=C(c3ccco3)CC2c2ccccc2)cc1 (centres undefined)	–	–	?	–	–	7.94µM
COc1ccc(S(=O)(=O)N2CCC(C(=O)NCc3cccs3)CC2)cc1	–	–	–	–	–	–
COc1cc(CN2CCN(S(=O)(=O)c3ccccc3)CC2)cc(OC)c1O	·	–	–	·	–	10µM
Cc1cccc(N2CCN(C(=O)CN3CCSc4ccccc43)CC2C)c1 (centres undefined)	·	50µM	?	·	–	–
O=C(c1cccc(Cl)c1)N(Cc1ccco1)Cc1ccccc1Cl	·	–	–	·	–	–
C#CCn1cc(/C=N/Nc2nc3ccccc3[nH]2)c2ccccc21	–	50µM	40µM	–	?	50µM
Nc1c(-c2nc(-c3cccs3)no2)nnn1-c1cccc(F)c1	·	–	–	·	–	–
COc1ccc(C(=O)NC(=S)NNC(=O)c2ccc(O)cc2)cc1[N+](=O)[O-]	?	–	–	–	–	31.6µM
COc1ccc(CC(=O)NNC(=O)c2ccccn2)cc1	-74	–	?	?	–	–
Cc1ccc(/C=C/c2onc(C)c2S(=O)(=O)N2CCC(C(=O)NCC(C)c3ccccc3)CC2)cc1 (centres undefined)	·	–	–	·	–	–
CSc1nc2c(c(=O)[nH]c(=O)n2C)n1Cc1ccc(Cl)cc1	–	–	–	–	?	–[0.501 µM]
CCOC(=O)c1cc(S(=O)(=O)N2CCN(c3ccc(F)cc3)CC2)[nH]n1	·	–	?	·	–	28µM
O=C(CN1C(=O)C2CC=C(Cl)CC2C1=O)Nc1ccc(C(=O)O)cc1 (centres undefined)	–	–	–	–	–	13µM
COc1ccccc1OCC(=O)Nc1cc(S(=O)(=O)N2CCCCC2)ccc1N1CCCCC1	–	?	79µM	–	–	8.9µM
CC(C)(C)c1ccc(C(=O)CCCN2CCC(OC(c3ccccc3)c3ccccc3)CC2)cc1	·	·	·	·	·	–
COc1ccc(C(=O)N2CCN(Cc3ccccc3C(F)(F)F)CC2)cc1	–	25µM	?	–	?	20µM
Cc1cc(N2CCN(C)CC2)nc2ccc(NC(=S)N3CCC4(CC3)OCCO4)cc12	–	–	–	–	–	45µM
Cc1ccc(C)c(NC(=O)c2cnn(-c3cccc(F)c3)c2C2CCN(C(=O)OC(C)(C)C)CC2)c1	·	–	–	·	–	–
Cc1ccc(NC(=O)CCC(=O)N/N=C/c2cc([N+](=O)[O-])ccc2O)cc1	-65.2	–	–	-87.1	–	–
O=C(Oc1cccc(/C=N/Nc2nc(Nc3ccccc3)nc(N3CCOCC3)n2)c1)c1ccco1	–	–	–	–	?	–
O=C(Nc1ccc(-n2cccn2)cc1)C1CCCCN1Cc1cccc2cccnc12 (centres undefined)	–	–	?	–	–	–
CCCN1CCN(C(=O)Cn2ncc3c4ccccc4n(Cc4cccc(Cl)c4)c3c2=O)CC1	·	–	–	·	–	–
O=C(O)CCn1cnc2onc(-c3ccccc3Cl)c2c1=O	·	50.1µM	50.1µM	·	?	?
CCCN1CCCc2ccccc21	–	–	?	–	–	22.4µM
